Measured values: the supplement of paper PMC10037445
“And” between values parts separate entries of the source, which are not always exact repeats. Equal values may be shown once. The full ranking holds about 2,900 compounds; the median of “IRF Lucia reporter activity, fold change vs agonist alone” is about 0.9, and the highest 2% start at about 2.8. The full list was thinned out, with the highest values kept by preference.

How the values were obtained:
RAW-Dual [1] = experiment: IRF Lucia reporter activity, fold change vs agonist alone; cytotoxicity flag (confluency mask): cytotoxic (confluency <70% of control); higher = enhanced IRF activity
In short: (§1)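 RAW-Dual macrophages were seeded in DMEM at 50,000 cells/well in 384-well plates, given 50 nL of library stock by pin tool, and given a PRR agonist 1 h later. Plates were held at 37 °C, 5% CO2 for 20 hours, after which supernatant was read for IRF by QuantiLuc luminescence and for NF-κB by QuantiBlue absorbance at 620 nm. Reporter activity is expressed as fold change over wells that received agonist alone. A well was called cytotoxic when IncuCyte confluency fell below 70% of agonist controls in both mask sets.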

RAW-Dual [2] = experiment: IRF Lucia reporter activity, fold change vs agonist alone; cytotoxicity flag (confluency mask): not cytotoxic; higher = enhanced IRF activity
In short: as §1

RAW-Dual [3] = experiment: IRF Lucia reporter activity, fold change vs agonist alone; higher = enhanced IRF activity; conditions: cytotoxicity flag (confluency mask): not cytotoxic, agonist: MPLA (TLR4) […]
In short: as §1

[4] = agonist: 3'3'-cGAMP (STING) 10 ug/mL
[5] = library stock concentration (final ~1000-fold dilution): 10 mM

## Cc1ccc(Oc2ccnc3cc(-c4cnn(C5CCNCC5)c4)ccc23)cc1 (library stock concentration (final ~1000-fold dilution): 10 mM)
RAW-Dual [1]; [4]
  IRF Lucia reporter activity: 0.0554
RAW-Dual [1]; agonist: LPS (TLR4) 0.1 ug/mL
  IRF Lucia reporter activity: 0.134

## CCC(C)(Nc1ccnc(-c2c[nH]c3ncccc23)n1)C(=O)NCC(F)(F)F (stereo unspecified) (library stock concentration (final ~1000-fold dilution): 10 mM)
RAW-Dual [2]; [4]
  IRF Lucia reporter activity: 0.291
RAW-Dual [2]; agonist: LPS (TLR4) 0.1 ug/mL
  IRF Lucia reporter activity: 0.35

## CCC(C)(Nc1ccnc(-c2c[nH]c3ncccc23)n1)C(=O)NCC(F)(F)F (stereo unspecified)
RAW-Dual [3]; [5]
  IRF Lucia reporter activity: 0.41

## Cc1cc(N2CCN(C3CNC(C(=O)N4CCSC4)C3)CC2)n(-c2ccccc2)n1 (stereo unspecified) (library stock concentration (final ~1000-fold dilution): 10 mM)
RAW-Dual [2]; [4]
  IRF Lucia reporter activity: 0.982
RAW-Dual [2]; agonist: LPS (TLR4) 0.1 ug/mL
  IRF Lucia reporter activity: 1.22

## Cc1cc(N2CCN(C3CNC(C(=O)N4CCSC4)C3)CC2)n(-c2ccccc2)n1 (stereo unspecified)
RAW-Dual [3]; [5]
  IRF Lucia reporter activity: 1.02

## Cc1ccc2nc(NCCN)c3ncc(C)n3c2c1 (library stock concentration (final ~1000-fold dilution): 10 mM)
RAW-Dual [2]; [4]
  IRF Lucia reporter activity: 2.21
RAW-Dual [2]; agonist: LPS (TLR4) 0.1 ug/mL
  IRF Lucia reporter activity: 3.5
RAW-Dual [1]; agonist: LPS (TLR4) 0.1 ug/mL
  IRF Lucia reporter activity: 0.0229 and 0.0291

## CCOc1nc2cccc(C(=O)OCc3oc(=O)oc3C)c2n1Cc1ccc(-c2ccccc2-c2nc(=O)o[nH]2)cc1 (library stock concentration (final ~1000-fold dilution): 10 mM)
RAW-Dual [2]; [4]
  IRF Lucia reporter activity: 1.04
RAW-Dual [2]; agonist: LPS (TLR4) 0.1 ug/mL
  IRF Lucia reporter activity: 1.16

## CCOc1nc2cccc(C(=O)OCc3oc(=O)oc3C)c2n1Cc1ccc(-c2ccccc2-c2nc(=O)o[nH]2)cc1
RAW-Dual [3]; [5]
  IRF Lucia reporter activity: 1.16

## CNS(=O)(=O)CC1CCC(N(C)c2ncnc3[nH]ccc23)CC1.O=C(O)/C=C\C(=O)O (stereo unspecified) (library stock concentration (final ~1000-fold dilution): 10 mM)
RAW-Dual [2]; [4]
  IRF Lucia reporter activity: 0.106
RAW-Dual [2]; agonist: LPS (TLR4) 0.1 ug/mL
  IRF Lucia reporter activity: 0.264

## O=c1cc(N2CCOCC2)oc2c1ccc1ccccc12
RAW-Dual [3]; library stock concentration (final ~1000-fold dilution): 2 mM
  IRF Lucia reporter activity: 1.15

## O=c1cc(N2CCOCC2)oc2c(-c3ccc4c(c3)OCCO4)csc12 (library stock concentration (final ~1000-fold dilution): 10 mM)
RAW-Dual [2]; [4]
  IRF Lucia reporter activity: 0.12
RAW-Dual [2]; agonist: LPS (TLR4) 0.1 ug/mL
  IRF Lucia reporter activity: 0.269

## CC1CN(CC(=O)Nc2ccc3c(c2)Cc2cccc(-c4cc(=O)cc(N5CCOCC5)o4)c2S3)CC(C)O1 (stereo unspecified) (library stock concentration (final ~1000-fold dilution): 10 mM)
RAW-Dual [2]; [4]
  IRF Lucia reporter activity: 0.508
RAW-Dual [2]; agonist: LPS (TLR4) 0.1 ug/mL
  IRF Lucia reporter activity: 6.62

## O=c1cc(-c2cccc3c2Sc2ccccc2S3)oc(N2CCOCC2)c1
RAW-Dual [3]; [5]
  IRF Lucia reporter activity: 6.25

## O=c1cc(-c2cccc3c2Sc2ccccc2S3)oc(N2CCOCC2)c1 (library stock concentration (final ~1000-fold dilution): 10 mM)
RAW-Dual [2]; [4]
  IRF Lucia reporter activity: 0.647
RAW-Dual [2]; agonist: LPS (TLR4) 0.1 ug/mL
  IRF Lucia reporter activity: 5.22

## CC1CN(CC(=O)Nc2ccc3c(c2)Cc2cccc(-c4cc(=O)cc(N5CCOCC5)o4)c2S3)CC(C)O1 (stereo unspecified)
RAW-Dual [3]; [5]
  IRF Lucia reporter activity: 5.96

## O=c1cc(N2CCOCC2)oc2c1ccc1ccccc12 (library stock concentration (final ~1000-fold dilution): 2 mM)
RAW-Dual [2]; [4]
  IRF Lucia reporter activity: 0.778
RAW-Dual [2]; agonist: LPS (TLR4) 0.1 ug/mL
  IRF Lucia reporter activity: 1.01

## CC1(c2cc(-c3cncnc3)c(F)cc2F)CCSC(N)=N1 (stereo unspecified)
RAW-Dual [3]; [5]
  IRF Lucia reporter activity: 0.717

## CC1(c2cc(-c3cncnc3)c(F)cc2F)CCSC(N)=N1 (stereo unspecified) (library stock concentration (final ~1000-fold dilution): 10 mM)
RAW-Dual [2]; [4]
  IRF Lucia reporter activity: 0.823
RAW-Dual [2]; agonist: LPS (TLR4) 0.1 ug/mL
  IRF Lucia reporter activity: 0.805

## CCC(C)Nc1cc(C(=O)NC2CC3CCC(C2)N3c2ccc(C(=O)C3CC3)cn2)c(C)cc1C(N)=O (stereo unspecified)
RAW-Dual [3]; [5]
  IRF Lucia reporter activity: 0.838

## CCC(C)Nc1cc(C(=O)NC2CC3CCC(C2)N3c2ccc(C(=O)C3CC3)cn2)c(C)cc1C(N)=O (stereo unspecified) (library stock concentration (final ~1000-fold dilution): 10 mM)
RAW-Dual [2]; [4]
  IRF Lucia reporter activity: 0.482
RAW-Dual [2]; agonist: LPS (TLR4) 0.1 ug/mL
  IRF Lucia reporter activity: 0.924

## C[N+]1(C)C2CCC1CC(OC(=O)C(O)c1ccccc1)C2 (stereo unspecified) (library stock concentration (final ~1000-fold dilution): 10 mM)
RAW-Dual [2]; [4]
  IRF Lucia reporter activity: 1.01
RAW-Dual [2]; agonist: LPS (TLR4) 0.1 ug/mL
  IRF Lucia reporter activity: 1.29

## N#Cc1ccc2[nH]c(O)c(-c3ccc(CN4CCOCC4)cn3)c2c1
RAW-Dual [3]; [5]
  IRF Lucia reporter activity: 1.01

## N#Cc1ccc2[nH]c(O)c(-c3ccc(CN4CCOCC4)cn3)c2c1 (library stock concentration (final ~1000-fold dilution): 10 mM)
RAW-Dual [2]; [4]
  IRF Lucia reporter activity: 0.996
RAW-Dual [2]; agonist: LPS (TLR4) 0.1 ug/mL
  IRF Lucia reporter activity: 0.903

## CCS(=O)(=O)O.COC(=O)c1ccc2c(c1)NC(=O)/C2=C(\Nc1ccc(N(C)C(=O)CN2CCN(C)CC2)cc1)c1ccccc1 (library stock concentration (final ~1000-fold dilution): 10 mM)
RAW-Dual [2]; [4]
  IRF Lucia reporter activity: 0.0841
RAW-Dual [2]; agonist: LPS (TLR4) 0.1 ug/mL
  IRF Lucia reporter activity: 0.246

## O=C(Nc1ccc(OC(F)(F)Cl)cc1)c1cnc(N2CCC(O)C2)c(-c2ccn[nH]2)c1 (stereo unspecified) (library stock concentration (final ~1000-fold dilution): 10 mM)
RAW-Dual [2]; [4]
  IRF Lucia reporter activity: 0.296
RAW-Dual [2]; agonist: LPS (TLR4) 0.1 ug/mL
  IRF Lucia reporter activity: 1.27

## N#Cc1ccc(-c2c(-c3ncn[nH]3)sc(N3CCOCC3)c2C#N)c(F)c1 (library stock concentration (final ~1000-fold dilution): 10 mM)
RAW-Dual [2]; [4]
  IRF Lucia reporter activity: 0.455
RAW-Dual [2]; agonist: LPS (TLR4) 0.1 ug/mL
  IRF Lucia reporter activity: 10.2

## Cc1ccc(Nc2nccc(N(C)c3ccc4c(C)n(C)nc4c3)n2)cc1S(N)(=O)=O.Cl
RAW-Dual [3]; [5]
  IRF Lucia reporter activity: 0.646

## C[N+]1(C)C2CCC1CC(OC(=O)C(O)c1ccccc1)C2 (stereo unspecified)
RAW-Dual [3]; [5]
  IRF Lucia reporter activity: 0.953

## Cc1ccc(Nc2nccc(N(C)c3ccc4c(C)n(C)nc4c3)n2)cc1S(N)(=O)=O.Cl (library stock concentration (final ~1000-fold dilution): 10 mM)
RAW-Dual [2]; [4]
  IRF Lucia reporter activity: 0.0722
RAW-Dual [2]; agonist: LPS (TLR4) 0.1 ug/mL
  IRF Lucia reporter activity: 0.446

## CCn1c(=O)c(-c2cc(NC(=O)Nc3ccccc3)c(F)cc2Br)cc2cnc(NC)cc21 (library stock concentration (final ~1000-fold dilution): 10 mM)
RAW-Dual [2]; [4]
  IRF Lucia reporter activity: 0.671
RAW-Dual [2]; agonist: LPS (TLR4) 0.1 ug/mL
  IRF Lucia reporter activity: 0.268

## COC(=O)C(CC(C)C)NC(=O)c1ccc(NCC(N)CS)cc1-c1cccc2ccccc12.O=C(O)C(F)(F)F (stereo unspecified)
RAW-Dual [3]; [5]
  IRF Lucia reporter activity: 0.882

## N#Cc1cccc(-c2c[nH]c3ncnc(N4CCOCC4)c23)c1 (library stock concentration (final ~1000-fold dilution): 10 mM)
RAW-Dual [2]; [4]
  IRF Lucia reporter activity: 0.11
RAW-Dual [2]; agonist: LPS (TLR4) 0.1 ug/mL
  IRF Lucia reporter activity: 0.291

## COC(=O)C(CC(C)C)NC(=O)c1ccc(NCC(N)CS)cc1-c1cccc2ccccc12.O=C(O)C(F)(F)F (stereo unspecified) (library stock concentration (final ~1000-fold dilution): 10 mM)
RAW-Dual [2]; [4]
  IRF Lucia reporter activity: 0.0714
RAW-Dual [2]; agonist: LPS (TLR4) 0.1 ug/mL
  IRF Lucia reporter activity: 0.736

## CCS(=O)(=O)O.COC(=O)c1ccc2c(c1)NC(=O)/C2=C(\Nc1ccc(N(C)C(=O)CN2CCN(C)CC2)cc1)c1ccccc1
RAW-Dual [3]; [5]
  IRF Lucia reporter activity: 0.215
